Source: PubChem BioAssay
Most compounds without a hit are left out; they make up all but 1.2% or so of the library.
Avidin fluor – green autofluorescence of compounds with avidin beads – biophysical, 488/530 nm, flow cytometry, artefact control, profiling panel; compound fluorescence 488/530 nm; hits give high values; fluorescence (KMESF) at 10 µM; 0.38% of 220,000 active; AID 1775, 2009; in the data active means fluorescence above about 47
GSH bead fluor – compound fluorescence on glutathione beads, profiling panel, artefact control, biophysical, 488/530 nm, flow cytometry; fluorescence (KMESF) at 10 µM; 0.25% of 190,000 active; GSH beads flow cytometry, compound fluorescence 488/530 nm; hits give high values; in the data active means fluorescence above about 89;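 further: glutathione beads carrying GST-tagged Bcl family fusion proteins plus one bare bead set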
RGS8-Gao – RGS8-Galphao binding modulators, primary screen, biochemical, multiplexed bead flow cytometry; Guanine nucleotide-binding protein G(o) subunit alpha (Homo sapiens), P09471; actives lie on both sides; response (percent of control binding), % at 10 µM; 0.34% of 220,000 active; AID 1423, 2008; in the data active means response below about 60% or above about 140%; inactive means in between;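 further: Galphao activated as the GDP aluminium fluoride complex binding bead-coupled RGS8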
Target sequence (P09471 whole entry, looked up): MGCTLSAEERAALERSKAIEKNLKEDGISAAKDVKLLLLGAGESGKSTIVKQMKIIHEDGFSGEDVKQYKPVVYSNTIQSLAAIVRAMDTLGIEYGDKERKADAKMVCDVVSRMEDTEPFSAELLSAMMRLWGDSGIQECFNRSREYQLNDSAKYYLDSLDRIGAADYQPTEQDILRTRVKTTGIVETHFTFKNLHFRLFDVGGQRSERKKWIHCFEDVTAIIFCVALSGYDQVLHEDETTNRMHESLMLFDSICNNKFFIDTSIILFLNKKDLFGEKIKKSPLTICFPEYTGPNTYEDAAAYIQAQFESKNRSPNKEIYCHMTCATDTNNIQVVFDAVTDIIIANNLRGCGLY
RGS7-Gao reg – RGS7-Galphao binding modulators, primary screen, biochemical, multiplexed bead flow cytometry. actives lie on both sides. Guanine nucleotide-binding protein G(o) subunit alpha (Homo sapiens), P09471. AID 1439, 2008. binding response (% of control), % at 10 µM. 0.35% of 220,000 active; in the data active means binding response below about 49% or above about 150%; inconclusive means no clear call, values can overlap the other calls; inactive means in between;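 further: fluorescent Galphao held in activated GDP-AlF4 state binding bead-coupled RGS7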
RGS4-Gao reg – modulators of RGS4 binding to Galphao, primary screen, biochemical, multiplexed bead flow cytometry | Guanine nucleotide-binding protein G(o) subunit alpha (Homo sapiens), P09471 | actives lie on both sides | binding response (% of control), % at 10 µM | 0.33% of 220,000 active | AID 1415, 2008; in the data active means binding response below about 49% or above about 150%; inactive means in between;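 further: fluorescent Galphao activated with aluminum fluoride binding bead-coupled RGS4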
RGS16-Gao HTS – modulators of RGS16 binding to Galphao, primary screen, biochemical, human proteins, multiplexed bead flow cytometry. Regulator of G-protein signaling 16 (Homo sapiens) + Guanine nucleotide-binding protein …. bead-based flow cytometry RGS16-Galphao binding, fluorescence; actives lie on both sides. binding response (% of control), % at 10 µM. 0.38% of 220,000 active. AID 1441, 2008;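 further: Galphao activated by GDP with aluminum fluoride before binding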
RGS-Gao – modulators of RGS–Galpha-o binding, primary screen, biochemical, multiplexed beads, flow cytometry, RGS4/7/8/16/19; multiplexed bead flow cytometry; shares compounds with RGS16-Gao HTS; RGS4–Galpha-o binding response, % at 10 µM; 99% of 1,600 active; AID 1504, 2009;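 further: fluorescently labeled Galpha-o bound to GDP with aluminium fluoride binding biotinylated RGS beads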
Target sequence (P09471 whole entry, looked up): as above
Target sequence (P49798 whole entry, looked up): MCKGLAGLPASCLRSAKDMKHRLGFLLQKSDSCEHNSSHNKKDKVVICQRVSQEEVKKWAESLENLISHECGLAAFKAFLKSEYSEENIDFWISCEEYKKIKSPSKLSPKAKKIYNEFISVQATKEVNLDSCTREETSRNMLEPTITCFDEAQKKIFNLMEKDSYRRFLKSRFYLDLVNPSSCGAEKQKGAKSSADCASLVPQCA
Biotin-avidin – disruption of biotin probe capture by avidin, counter-screen for RGS protein interaction modulators, biochemical, flow cytometry, bead-based; shares compounds with RGS16-Gao HTS; streptavidin beads, fluorescein-biotin binding; inhibition, % at 10 µM; 1,700 tested, under 10 active;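 active means inhibition above 50%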;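 further: median green fluorescence of gated singlet beads compared with DMSO control wells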
RGS8-Gao single – RGS8-Galphao binding modulators, confirmation, biochemical, multiplexed bead flow cytometry, single concentration. shares compounds with RGS16-Gao HTS. bead-based flow cytometry RGS8-Galphao binding, fluorescence; actives lie on both sides. binding response (% of control), % at 10 µM. 3% of 1,700 active. AID 1836, 2009; in the data active means binding response below about 72% or above about 130%; inactive means in between;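 further: Galphao activated as GDP AlF4 complex before binding bead RGS8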
RGS7-Gao single – RGS7-Galphao binding modulators, confirmation, biochemical, multiplexed bead flow cytometry, single concentration. shares compounds with RGS16-Gao HTS. bead-based flow cytometry RGS7-Galphao binding; actives lie on both sides. 7.8% of 1,700 active. response (percent of control binding), % at 10 µM; in the data active means response below about 75% or above about 130%; inactive means in between;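 further: fluorescent Galphao activated with GDP and aluminum fluoride binding bead-coupled RGS7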
RGS16-Gao single – modulators of RGS16-Galphao protein binding, confirmation, biochemical, single concentration, multiplexed bead flow cytometry | shares compounds with RGS16-Gao HTS | bead-based flow cytometry; actives lie on both sides | response (% of control binding), % at 10 µM | 4% of 1,700 active; in the data active means response below about 74% or above about 130%; inactive means in between;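 further: Galphao activated as the GDP aluminium fluoride complex binding bead-coupled RGS16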
RGS4-Gao single – modulators of RGS4-Galphao protein binding, confirmation, biochemical, single concentration, multiplexed bead flow cytometry; 4% of 1,700 active; actives lie on both sides; shares compounds with RGS16-Gao HTS; binding response (% of control), % at 10 µM; in the data active means binding response below about 74% or above about 130%; inactive means in between
RGS19-Gao conf – regulators of RGS19-Galphao binding, confirmation, biochemical, single point, multiplexed bead flow cytometry; response (percent of control binding), % at 10 µM; bead-based flow cytometry RGS19-Galphao binding; actives lie on both sides; shares compounds with RGS16-Gao HTS; 5% of 1,700 active; AID 1841, 2009; in the data active means response below about 50% or above about 160%; inactive means in between
Numbers stand for hits; n = inactive; u = inconclusive; x = no result given; + = active, no number; [ ] = remark or other dose. Unless noted, how the calls were made is not given here.

SMILES	Avidin fluor	GSH bead fluor	RGS8-Gao	RGS7-Gao reg	RGS4-Gao reg	RGS16-Gao HTS	RGS-Gao	Biotin-avidin	RGS8-Gao single	RGS7-Gao single	RGS16-Gao single	RGS4-Gao single	RGS19-Gao conf
O=[N+]([O-])CC(=Nc1ccc(F)cc1)N/N=C\c1oc(O)c2ccccc12	n	x	n	u	n	n	x	x	x	x	x	x	x
CCc1ccc(OCCOCC(O)CNC2CCCC2)cc1 (centres undefined)	n	n	n	n	n	n	x	x	x	x	x	x	x
COCCCNC(=O)CSc1ccc(Cl)cc1	n	n	n	n	n	n	x	x	x	x	x	x	x
Cc1cc2cc(CCNC(=O)c3ccc(C)c([N+](=O)[O-])c3)c(=O)[nH]c2cc1C	n	n	16	7.7	3.7	n	x	n	n	n	n	n	n
S=C(NCc1ccco1)Nc1ccc(Oc2ccccc2)cc1	n	n	n	n	n	n	x	x	x	x	x	x	x
CCCCCCOc1ccc(N2C(=O)CC(N3CCN(CCN=CC4C(=O)CC(C)(C)CC4=O)CC3)C2=O)cc1 (centres undefined)	85	n	n	158[activator]	n	n	121	n	n	n	n	n	n
COc1ccccc1OCCCC(=O)Nc1ccc([N+](=O)[O-])cc1Br	n	n	n	n	n	n	x	x	x	x	x	x	x
CCC12CN3CCN(CC(C3)/C1=N\NC(=O)c1ccc(F)cc1)C2	n	n	54.6	43.1	42.0	n	x	n	n	n	n	n	n
O=C(CSc1nnnn1-c1ccccc1)Nc1ccc(Cl)cc1	n	n	n	n	n	n	x	x	x	x	x	x	x
CCC(C)(C)n1nnnc1CN1CCN(c2ccc(OC)cc2)CC1	n	n	n	n	n	n	x	x	x	x	x	x	x
O=C(c1cc(-c2ccco2)nc2ccccc12)N1CCN(c2ccc(F)cc2)CC1	n	n	n	n	n	n	x	x	x	x	x	x	x
CNS(=O)(=O)c1ccc(C)cc1	n	n	n	n	n	n	x	x	x	x	x	x	x
COc1ccccc1NC(=O)C(=O)N(c1cccnc1)C(C(=O)NC(C)(C)C)c1ccccc1F (centres undefined)	n	n	n	n	n	n	x	x	x	x	x	x	x
S=c1[nH]nc(-c2ccccc2)n1/N=C/C=C/c1ccco1	n	n	n	n	n	-0.4	90	n	n	n	n	n	n
CC(NC(=O)Cc1cccs1)C(c1cccs1)N1CCOCC1 (centres undefined)	n	n	45.5	44.9	39.3	7.5	x	n	n	n	n	n	n
CSC1=NC(C(Cl)(Cl)Cl)N=C(c2ccc(C)cc2)N1 (centres undefined)	n	n	n	u	n	n	x	x	x	x	x	x	x
COc1ccc(NS(=O)(=O)c2cc([N+](=O)[O-])ccc2N/N=C\c2c(C)[nH]c3ccccc23)cc1	51	n	n	n	150.7[activator]	n	x	n	n	158.9[activator]	n	128.4[activator]	199.2[activator]
COc1ccc(S(=O)(=O)Nc2ccc(-n3cccc3)cc2)cc1	n	n	14	u	22	13	x	n	n	n	n	n	n
CCCCN1Cc2c(nc3cc(-c4ccco4)[nH]n3c2=O)C1=O	n	x	n	u	n	n	x	x	x	x	x	x	x
Cc1ccccc1S(=O)(=O)N(CC(O)CN1C(=O)NC(C)(C)C1=O)c1ccccc1 (centres undefined)	n	x	n	u	n	n	x	x	x	x	x	x	x
Cc1cc(NC(=O)Nc2ccc(Cl)c(Cl)c2)n(-c2ccccc2)n1	n	x	n	u	n	n	x	x	x	x	x	x	x
CCc1nnc(NC(=O)c2cc(S(=O)(=O)N3CCOCC3)ccc2N2CCCCC2)s1	897	n	393[activator]	+[activator]	+[activator]	+[activator]	x	n	n	n	n	n	n
CCC(=O)N1CCN(c2ccc(Cl)cc2NC(=O)c2ccc3c(c2)OCCO3)CC1	n	n	6.1	2.0	0.4	-0.4	x	n	n	n	n	n	n
COc1ccc(S(=O)(=O)N(C)c2c(C)n(C)n(-c3ccccc3)c2=O)cc1OC	107	n	n	203[activator]	n	n	119	n	n	67	74	71	50
S=C(Nc1ccccc1Cl)NC1CCCCCC1	n	n	n	n	n	n	x	x	x	x	x	x	x
SMILES	Avidin fluor	GSH bead fluor	RGS8-Gao	RGS7-Gao reg	RGS4-Gao reg	RGS16-Gao HTS	RGS-Gao	Biotin-avidin	RGS8-Gao single	RGS7-Gao single	RGS16-Gao single	RGS4-Gao single	RGS19-Gao conf
CCOc1ccccc1CN1CCN(CC2=Cc3cc(OC)ccc3OC2)CC1CCO (centres undefined)	n	x	n	u	n	n	x	x	x	x	x	x	x
COc1cc2c(C)nc3c(c(C)nn3-c3ccccc3)c2cc1OC	n	n	n	n	n	n	x	x	x	x	x	x	x
COc1ccc(C(CC(=O)Nc2ccccc2OC)n2cccc2)cc1 (centres undefined)	n	n	n	n	n	15.3	92.6	n	n	n	n	n	n
COC(=O)CC1C(=O)NCCN1C(=S)Nc1ccc(F)cc1 (centres undefined)	n	x	n	u	n	n	x	x	x	x	x	x	x
CCN1/C(=C/c2ccc3cccc(C)c3[n+]2CC)Sc2ccccc21	n	n	n	161[activator]	196[activator]	n	x	n	n	n	n	n	n
CCC(=O)NC1=C(NC(C)c2ccccc2)C(=O)c2ccccc2C1=O (centres undefined)	n	n	n	n	n	n	x	x	x	x	x	x	x
